About 79,000 compounds went through this panel and 15% of them were active in at least one assay; those are over-represented in the sample as a whole. Values without a mark were called inactive. Calls of active or inactive are those of the source. Cut-off read from the data, not from the text of the source: active = growth inhibition above about 70%; inactive = the rest.
Legend:
[1] = NCI Yeast Anticancer Drug Screen. Data for the rad50 strain (AID 155);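 note: 0% = growth of vehicle-only cultures of the same strain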; settings: S. cerevisiae rad50 strain growth inhibition, stronger effect = higher value
How it was run: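 Inhibition values express reduced yeast growth in compound-treated cultures relative to vehicle-treated controls.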

[2] = NCI Yeast Anticancer Drug Screen. Data for the mec2-1 strain (AID 157); settings: S. cerevisiae mec2-1 strain, stronger effect = higher value
How it was run: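 Compounds were applied to mec2-1 yeast cells. Their growth was then compared with that of vehicle-treated cultures to give growth inhibition.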

[3] = NCI Yeast Anticancer Drug Screen. Data for the sgs1 mgt1 strain (AID 161);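 note: 0% = growth of cultures given vehicle only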; settings: S. cerevisiae sgs1 mgt1 strain, stronger effect = higher value
How it was run: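 Compounds are added to genetically altered yeast, and growth is compared with cultures given vehicle alone to give percent inhibition.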

[4] = NCI Yeast Anticancer Drug Screen. Data for the cln2 rad14 strain (AID 165);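 note: 0% = growth equal to vehicle treated cultures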; settings: S. cerevisiae cln2 rad14 strain, stronger effect = higher value
How it was run: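 Strain: cln2 rad14 yeast, altered in cell cycle control and DNA damage repair. Read-out: growth inhibition vs vehicle.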

[5] = NCI Yeast Anticancer Drug Screen. Data for the bub3 strain (AID 167); settings: S. cerevisiae bub3 mutant strain, stronger effect = higher value
How it was run: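 Steps: expose the mutant yeast strain to compound; grow alongside vehicle-treated cultures; measure growth; express inhibition against the vehicle cultures.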

[6] = NCI Yeast Anticancer Drug Screen. Data for the mlh1 rad18 strain (AID 175); settings: S. cerevisiae mlh1 rad18 strain growth inhibition, stronger effect = higher value
How it was run: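 A repair-deficient yeast strain is exposed to test compound, and growth is scored relative to vehicle-treated controls.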

[7] = at 5.0 µM (retest, dose inferred, filed as 0.5)
[8] = at 50.0 µM (retest, dose inferred, filed as 5.0)

| SMILES | growth inhibition [1, 7] | growth inhibition [1, 8] | growth inhibition ([1]; at 50.0 µM) | growth inhibition [2, 7] | growth inhibition [2, 8] | growth inhibition ([2]; at 50.0 µM) | growth inhibition [3, 7] | growth inhibition [3, 8] | growth inhibition ([3]; at 50.0 µM) | growth inhibition [4, 7] | growth inhibition [4, 8] | growth inhibition ([4]; at 50.0 µM) | growth inhibition [5, 7] | growth inhibition [5, 8] | growth inhibition ([5]; at 50.0 µM) | growth inhibition [6, 7] | growth inhibition [6, 8] | growth inhibition ([6]; at 50.0 µM) |
| --- | --- | --- | --- | --- | --- | --- | --- | --- | --- | --- | --- | --- | --- | --- | --- | --- | --- | --- |
| CN(Cc1cnc2nc(N)nc(N)c2n1)c1ccc(C(=O)NC(CCC(=O)O)C(=O)O)c(Cl)c1Cl (configuration not stated) | -4% | 79% (active) | 94.2% (active) | 41% | 98% (active) | 98.2% (active) | -5% | 55% | 85.5% (active) | -8% | -13% | -11.2% | -21% | 64% | 77.5% (active) | 13% | 82% (active) | 88.2% (active) |
| Cc1ccc(C(=O)OCC(C)C)cc1N=NN(C)C | 4% | 21% | 68.8% | -3% | -6% | 19.9% | -5% | 14% | 29.4% | 7% | 31% | 38.8% | -1% | 48% | 31.1% | -24% | 38% | 8.3% |
| c1ccc(C(CNCCN2CCCCCC2)C2CCCCC2)cc1 (configuration not stated) | 21% | 12% | 82.5% (active) | 13% | 22% | 44.6% | 26% | -9% | 89.8% (active) | 10% | 16% | 74.7% (active) | 22% | 20% | 66.5% | 18% | 23% | 87.2% (active) |
| CCCCCCC[n+]1ccc(C(=O)c2ccccc2)cc1 | 99% (active) | 99% (active) | 99.4% (active) | 100% (active) | 99% (active) | 94.3% (active) | 100% (active) | 100% (active) | 99.5% (active) | 99% (active) | 100% (active) | 80.2% (active) | 99% (active) | 99% (active) | 99.3% (active) | 99% (active) | 99% (active) | 99.5% (active) |
| C=CCNC(=S)N/N=C/c1nccc(-c2ccccc2)c1C | 37% | 96% (active) | 73.3% (active) | 29% | 97% (active) | 81.6% (active) | 46% | 96% (active) | 82% (active) | 38% | 94% (active) | 84.7% (active) | 54% | 95% (active) | 84.5% (active) | 24% | 93% (active) | 78.5% (active) |
| CCCCCN(CCCCC)CCCNc1ccc(C)c2sc3ccccc3c(=O)c12 | 98% (active) | 96% (active) | 98.4% (active) | 99% (active) | 98% (active) | 99% (active) | 99% (active) | 98% (active) | 99% (active) | 99% (active) | 95% (active) | 95% (active) | 99% (active) | 96% (active) | 98% (active) | 99% (active) | 97% (active) | 97.5% (active) |
| Cc1nc(N)nc(-c2ccccc2)c1N=Nc1ccc(Cl)cc1 | -2% | 61% | 54.9% | 17% | 73% (active) | 29.1% | 1% | 74% (active) | 23.9% | -7% | 56% | 51.3% | -1% | 86% (active) | 88.2% (active) | -13% | 89% (active) | 81.7% (active) |
| CSC(SC)C(SC)SC | 1% | 98% (active) | 1.65% | 1% | 99% (active) | -5.4% | -4% | 99% (active) | 0.65% | 6% | 99% (active) | 16.6% | 0% | 99% (active) | -2.35% | -1% | 99% (active) | -1.15% |
| CCCCCCCCCCCCCCCCN1CCSCC1 | 39% | 98% (active) | 98.3% (active) | 45% | 99% (active) | 99% (active) | 65% | 99% (active) | 98.9% (active) | 23% | 99% (active) | 98.7% (active) | 36% | 99% (active) | 99% (active) | 69% | 99% (active) | 98.7% (active) |
| Cc1nn(-c2ccc(S(=O)(=O)[O-])cc2)c([O-])c1N=[N+](C)c1ccc(-c2ccc(N=Nc3ccc4c(S(=O)(=O)[O-])cc(S(=O)(=O)[O-])c(N)c4c3[O-])c([O-])c2)cc1[O-].[Cu+2].[Cu+2].[Na+] | 6% | -15% | -26.5% | -3% | -17% | 18.9% | 6% | -15% | -19.4% | -7% | -28% | 64.5% | -9% | -11% | -60.1% | -9% | -4% | 17.6% |
| Clc1c2ccccc2cc2cccnc12 | 17% | 90% (active) | 50.2% | 7% | 26% | 54.6% | 6% | 81% (active) | 48.8% | 3% | 40% | 36% | 3% | 71% (active) | 76% (active) | 17% | 86% (active) | 67.2% |
| CC(c1ccccc1)[P+](c1ccccc1)(c1ccccc1)c1ccccc1 (configuration not stated) | 5% | 97% (active) | 97.8% (active) | 13% | 97% (active) | 97.5% (active) | 11% | 98% (active) | 97.7% (active) | -4% | 95% (active) | 96.8% (active) | 6% | 99% (active) | 96.1% (active) | 16% | 97% (active) | 98% (active) |
| COc1ccc(Cc2ccc3c(C)cc(Cl)nc3c2)cc1 | 1% | 74% (active) | 77% (active) | -8% | 87% (active) | 67.8% | -5% | 96% (active) | 87% (active) | 1% | 29% | 31.6% | 10% | 78% (active) | 89% (active) | 0% | 93% (active) | 86.3% (active) |
| O=c1cc(N=Nc2ccc(Cl)c(Cl)c2)[nH]c(=O)[nH]1 | 37% | 95% (active) | 85.8% (active) | 25% | 97% (active) | 86.6% (active) | 54% | 97% (active) | 88.7% (active) | 32% | 97% (active) | 89.5% (active) | 73% (active) | 97% (active) | 86.8% (active) | 41% | 96% (active) | 82% (active) |
| Nc1c(Cl)nc(C(F)(F)F)nc1NCc1ccccc1 | 60% | 99% (active) | 39.7% | 99% (active) | 99% (active) | 8.25% | 97% (active) | 99% (active) | 1.45% | 99% (active) | 99% (active) | -48.1% | 99% (active) | 99% (active) | 23.7% | 91% (active) | 99% (active) | 5.35% |
| Cn1ncc2c(Nc3cccc(Cl)c3)nc(Nc3cccc(Cl)c3)nc21 | 47% | 97% (active) | 96% (active) | 18% | 98% (active) | 94.2% (active) | 27% | 98% (active) | 96.2% (active) | 11% | 97% (active) | 95.4% (active) | -7% | 98% (active) | 94.2% (active) | 32% | 97% (active) | 95.7% (active) |
| CCC#CC(O)(C(=O)OCC)C1CCCC1 (configuration not stated) | -148% | -161% | -1.05% | -50% | -51% | 13.5% | -59% | -64% | -0.35% | -57% | -59% | 33.5% | -67% | -85% | 18.4% | -115% | -115% | 7.9% |
| COc1cc(C=O)c(Cl)cc1O | 2% | 21% | 55% | 1% | 43% | 67% | 1% | 47% | 90% (active) | -4% | 25% | 60.2% | -2% | 14% | 44.5% | 2% | 34% | 77.8% (active) |
| CC1=CC(C2/C(=N/O)C=C(C)CC2(C)C)C(O)C(C)(C)C1 (configuration not stated) | 7% | 95% (active) | 99.2% (active) | -18% | 99% (active) | 98.2% (active) | -4% | 96% (active) | 98.8% (active) | -1% | 97% (active) | 97.8% (active) | -23% | 92% (active) | 98.2% (active) | -3% | 98% (active) | 98.7% (active) |

Reference: PubChem BioAssay (NCI)
